The results in this text go back to PubChem BioAssay AID504408 (Broad Institute, 2011).

Screen size: about 300,000 compounds; about 5,200 (1.7%) were called active. This excerpt belongs to a sample that is enriched for actives. Unmarked numbers belong to inactive results.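 Rule for the calls: active = mean replicate activation of at least 50% with a set share of replicates each reaching 50%; inconclusive = only one of those two conditions met; inactive = mean below 50% and too few replicates reaching it.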

This experiment is described as follows: HSF-1 activators, primary screen, NIH3T3-HGL cells, MG132 stress, luminescence, single point (AID 504408).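 Note: 0% = median of the neutral control wells and 100% = twice that signal.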 The following applies: NIH3T3-HGL HSF-1 luciferase reporter, MG132, 8 h; at 9 µM; active compounds read high. In general terms: In a reporter assay the amount or activity of a reporter protein is the signal.
Regarding `CN(C)CC1Oc2ccccc2OC1(O)c1ccccc1` (stereo not given), the activation is 89.4% (active).

Regarding `O=C(O)COc1ccccc1/C=C1\C(=O)NC(=O)N(CCC2=CCCCC2)C1=O`, the activation is 10%.

`CC12CCC3C(CCC4CC(=O)CCC43C)C1CC(=NO)C2=O` (stereo not given): the activation is -22.3%.

Regarding `COc1ccc(C2NCc3ccc4c(c3-n3cccc32)OCO4)cc1OC` (stereo not given), the activation was 4.67%.

Take `COC(=O)N1C(c2ccccc2)C1c1ccccc1` (stereo not given): the activation was 50.1% (active).

Consider `CCOC(=O)C1SC2(C(F)(F)C(F)F)CC1(O)c1c(c(OC)c3occc3c1OC)O2` (stereo not given), for which the activation is -4.08%.

`O=C1NC(=O)N(Cc2ccco2)C(=O)/C1=C\c1ccc(-c2ccc(F)cc2)o1`: the activation was 14.8%.

Regarding `CCOc1ccc(CN(CCCl)CCCl)cc1C(=O)OC`, the activation is 68.2% (active).

Consider `O=C(COC(=O)c1ccccc1)Nc1ccc(Cl)cc1C(=O)c1ccccc1`, for which the activation is -9.79%.

For the molecule `O=C(CCN1CCCCC1)NCC(=O)Nc1ccc(Br)cc1C(=O)c1ccccc1`, the activation was -6.9%.

With `CC[C@H]1CC2CN3CCc4c([nH]c5ccccc45)C(C(=O)OC)(C2)C13` (stereo not given in full), the activation was 3.35%.

With `O=C(NC(=S)N1C[C@H]2C[C@H](C1)c1cccc(=O)n1C2)c1ccc(F)cc1`, the activation was -0.361%.

For `O=C(O)C1CSC(c2cccnc2)N1` (stereo not given), the activation was 3.54%.

Take `COc1ccc(-n2c(-c3ccccc3)nc3ccccc3c2=O)cc1`: the activation was -4.8%.

Take `CNC(=O)O/N=C(\N)Cc1csc2ccc(Cl)cc12`: the activation was 27.8%.

Regarding `COC(=O)C(c1ccccc1)N1CCCCCC1` (stereo not given), the activation is 1.63%.

On to `O=C1NC(=O)N(CCc2ccc(F)cc2)C(=O)/C1=C/C=C/c1ccccc1`, for which the activation was 196% (active).

Take `CCCOC(=O)C1C2c3ccccc3C(c3ccccc32)C1C(=O)O` (stereo not given): the activation is -7.72%.

In the case of `O=C(CSC1c2ccccc2-c2ccccc21)N/N=C/c1ccccc1`, the activation is -4.94%.

In the case of `C=CCn1c(O)c(/C=N/N2CCOCC2)c(=O)[nH]c1=S`, the activation is 35%.
